High-throughput results from PubChem BioAssay.
Shown is part of a subset that was picked to be rich in hits.
TSHR antagonist – human thyrotropin receptor antagonism; TSHR-expressing cells, TSH-stimulated cAMP HTRF, 2 h; stronger effect = lower value; activity change, negative = inhibition, % at 11.5 µM; hit rate 0.2% among 330,000;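 active means activity change below a set negative limit, meaning inhibition stronger than a set level, cut at about -70% in these data; inconclusive means activity change between two set negative limits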; further: on the % scale 0 is the no-effect control and ±100 the full control effect
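Competitive HTRF cAMP read-out (cryptate anti-cAMP antibody, cAMP-d2; 30 min, room temperature) in freshly harvested TSHR cells. Compounds added before TSH at EC80 (4nM final), followed by 2 hours' incubation at 37 deg C.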
PTHR1 agonist – agonists of human PTHR1 parathyroid hormone receptor | Potency, µM (doses to about 115 µM), for inactives: at the highest dose activation, actives largely listed as activators | AID 743266 | HEK293 GP2 PTHR1 cells, GloSensor cAMP luminescence, 1 h | hit rate 0.075% among 410,000; further: potency means the concentration at half of the fitted maximal effect; nearly all actives have a fitted effect of over 55% in size
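HEK-293-derived GP2 cells expressing PTHR1 and a GloSensor cAMP reporter, 3,000/well, plated overnight, given luciferin plus IBMX (each 0.5 mM as added) for 1 h at 37 °C, then compound for 1 h at 37 °C. Luminescence was read after 15 min at room temperature.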
NPSR antag – neuropeptide S receptor (human) antagonism, cAMP; Q6W5P4; CHO-NPSR cells, cAMP TR-FRET, antagonist mode; Potency, µM (doses to about 38.3 µM), for inactives: at the highest dose activity change, negative = inhibition, actives largely listed as inhibitors; hit rate 1% among 220,000; AID 1461; further: potency means the concentration at half of the fitted maximal effect; on the % scale 0 is the no-effect control and ±100 the full control effect; nearly all actives have a fitted effect of over 50% in size
Target sequence (Q6W5P4 whole entry, looked up): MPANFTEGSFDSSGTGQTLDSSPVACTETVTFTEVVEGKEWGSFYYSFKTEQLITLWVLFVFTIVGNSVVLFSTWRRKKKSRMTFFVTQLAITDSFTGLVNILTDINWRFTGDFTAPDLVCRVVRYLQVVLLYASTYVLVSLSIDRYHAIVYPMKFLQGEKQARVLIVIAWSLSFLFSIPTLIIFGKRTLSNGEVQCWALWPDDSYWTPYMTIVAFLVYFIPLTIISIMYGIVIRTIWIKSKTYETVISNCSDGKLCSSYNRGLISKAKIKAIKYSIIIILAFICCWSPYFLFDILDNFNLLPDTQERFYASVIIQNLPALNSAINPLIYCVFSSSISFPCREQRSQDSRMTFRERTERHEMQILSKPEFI
TCR activator – activators of T cell receptors | AID 504894 | Potency, µM (top dose mostly 9.22 µM), without a hit: top-dose activation of IL-2 secretion, actives largely listed as activators | primary human leukocytes, anti-CD3, IL-2 HTRF, 48 h | 330,000 tested, under 10 active; further: % of control where 0% means no effect
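Compounds are tested in HTS on primary human leukocytes co-incubated with a-CD3 beads for 48 hr. IL-2 output is measured by time-resolved FRET.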
RXFP1 antagonist – RXFP1 (human) relaxin receptor antagonism. AID 1259400. Q9HBX9. HEK293-RXFP1, relaxin-stimulated cAMP HTRF, 30 min; stronger effect = lower value. hit rate 0.59% among 350,000. activity change, negative = inhibition, % at 57.5 µM;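 active means activity change of -60% or lower, but not beyond a set lower limit; inconclusive means change between -60% and -40%, or beyond the set limit; inactive means change above -40%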; further: on the % scale 0 is the no-effect control and ±100 the full control effect
RXFP1 agonist – agonists of human relaxin receptor RXFP1 | HEK293T-RXFP1 cAMP TR-FRET, 30 min; response scale: percent of porcine relaxin response, buffer zero | Potency, µM (series often up to 57.5 µM), for the others: at the top dose activation, usual class: activators | hit rate 0.3% among 370,000 | AID 2676; further: potency means the concentration at half of the fitted maximal effect; on the % scale 0 is the no-effect control and ±100 the full control effect; nearly all actives have a fitted effect of over 60% in size
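Agonist response is measured as cAMP accumulation in an RXFP1-transfected HEK293T line under PDE4 inhibition. Values are scaled between buffer-only and 29 nM porcine relaxin, and EC50s come from standard Hill equation fits.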
The depositor's hits bear a star; i = inactive; u = inconclusive; x = not tested or not shown; [ ] = dose if it differs, or a comment. Unless noted, the call rests on the fitted dose curve; in most records, active means well fitted curve in the direction sought with a large enough effect; inconclusive means small, poorly fitted or top-dose-only effect, or another doubt; inactive means no such curve, though single readings can be large; an effect the other way counts as inactive or inconclusive.

SMILES	TSHR antagonist	PTHR1 agonist	NPSR antag	TCR activator	RXFP1 antagonist	RXFP1 agonist
O=C1/C(=C/C=C/c2ccccc2)Oc2c1ccc(O)c2CN1CCN(CCO)CC1	-10	-17%	-53%	7%	-5	10%
Cc1cccc(OCC(=O)N/N=C/c2ccc(N(C)C)cc2)c1	8	-2%	-4%	0%	-102*	-1%
CCOc1ccccc1OCC(=O)NNC(=O)Cn1cnc2c1c(=O)n(C)c(=O)n2C	9	i	14%	2%	-8	22µM*
Nc1ncnc2c1ncn2[C@@H]1O[C@H](CO)[C@@H](O)[C@H]1O	-8	-19%	2%	7%	2	26%
COc1ccccc1NS(=O)(=O)c1cc(N2Cc3ccccc3C2=N)ccc1N1CCOCC1	-1	-15%	2.5µM*	3%	-3	2%
COc1cccc(OCC(=O)NCCS(=O)(=O)N2CCN(c3ccccc3F)CC2)c1	x	-18%	x	x	1	0%
Cc1ccc(Cl)cc1-n1ncc2c(NC3CCCCC3)ncnc21	x	-40%	x	x	-32	3%
Cc1nc(-n2nc(C)c(Cc3ccc(Cl)cc3)c2C)sc1C(=O)N1CCC(C)CC1	x	i	x	x	-3	-3%
CC(=O)N1c2ccccc2C(C)(c2ccccc2)CC1(C)C (centres undefined)	-78*	-11%[57.5 µM]	u	1%	3	0%
CCN(CC)CCNC(=O)c1[nH]c2ccccc2c1Sc1ccc(Cl)cc1	x	-23%	x	x	-33	27%
COc1cc2nc(N3CCN(C(=O)OCc4ccccc4)[C@H](C(=O)NC(C)(C)C)C3)nc(N)c2cc1OC	6	i	x	5%	x	2%
Cc1cc(NC(=O)c2cccn2-c2nnc(N3CCCCC3)s2)ccc1Br	x	-28%	x	x	-27	1%
COc1ccc(CN(C(=O)CSc2nnc(-c3ccccc3C)o2)c2ccc(F)cc2)cc1	-7	-48%	-26%[46.1 µM]	0%[46.1 µM]	-8	-2%
Oc1ccc2ccccc2c1SSc1c(O)ccc2ccccc12	15	x	x	x	x	x
Cc1ccc(NC(=O)c2nc(S(=O)(=O)Cc3ccccc3)ncc2Cl)cc1	u	-24%	x	2%	-85*	1%
CCCOc1ccc(-c2nonc2NC(=O)c2oc3ccc(C)cc3c2C)cc1OCCC	x	-3%	x	x	-6	1%
Cc1cc(C)c(OCC(=O)N(Cc2cccc(F)c2)Cc2ccco2)c(C)c1	x	-16%	x	x	-102*	1%
Cc1nnc(Sc2cc(NCCO)c([N+](=O)[O-])c3nonc23)s1	-50	-29%	-14%	6%	-82*	20%
CCc1cccc(NC(=O)COC(=O)c2cn(CC)c3nc(C)ccc3c2=O)c1	x	-21%	x	x	x	3%
COc1ccc(NC(=O)c2ccc(NC(=O)CCS(=O)(=O)c3cccs3)cc2)cc1	-4	-12%	x	-2%	-97*	0%
COc1ccccc1C1CCCN1Cc1nc(-c2cc3c(cc2Cl)OCO3)oc1C (centres undefined)	9	28%	43%	0%	-4	0%
CCN1CCN(C2=C(NS(=O)(=O)c3ccc(C)cc3)C(=O)c3ccccc3C2=O)CC1	-79*	-13%	x	7%	0	2%
Cc1cccc(OC(C)C(=O)N2CCC(c3nc4ccccc4o3)CC2)c1C (centres undefined)	x	i	x	x	-63*	0%
COc1ccc(NS(=O)(=O)c2ccc(O)c(NC(=O)c3ccc(S(=O)(=O)N4CCCC4)cc3)c2)cc1	-8	i	4%	-3%	-60*	-1%
COCC(=O)O[C@]1(CCN(C)CCCc2nc3ccccc3[nH]2)CCc2cc(F)ccc2[C@@H]1C(C)C	-13	-8%	10µM*	-2%	-30	1%
SMILES	TSHR antagonist	PTHR1 agonist	NPSR antag	TCR activator	RXFP1 antagonist	RXFP1 agonist
COc1ccc(CN2C(=O)c3cccnc3C2=O)cc1S(=O)(=O)N1CCCCC1C (centres undefined)	50	-15%	x	-12%	28	7.1µM*
CC(C)(C)Nc1c(-c2ccc(O)cc2)nc2ccc(Cl)cn12	-15	i	-11%	0%	-8	0%
CC(C(=O)NCC1CCCCC1)N(C)Cc1ccc(Cl)cc1 (centres undefined)	-5	-30%	-21%	0%	-78*	5%
COc1ccc(S(=O)(=O)c2c(Nc3c(C)cccc3C)sc(C(=O)c3ccc4c(c3)OCO4)c2N)cc1	x	i	x	x	-5	0%
CCOc1ccc(NC(=O)CSc2nc3nc(C)c(Cc4ccccc4)c(C)n3n2)cc1	x	i	x	x	-28	4%
CCOC(=O)c1cccc(NC(=O)Cn2c(=O)nc(-c3ccccc3F)c3cc(Cl)ccc32)c1	x	-14%	x	x	12	2%
Cc1nn2c(C)c(C(=O)NCc3ccco3)cnc2c1-c1ccccc1	x	i	x	x	u	-1%
C=CCNC(=O)/C(C#N)=C/c1ccccc1Cl	11	-22%	0%	4%	-3	1%
CN(C)c1ccc(Cc2cc3c(O)ccc(O)c3cc(Cc3ccc(N(C)C)cc3)c2=O)cc1	x	-23%	x	-4%	-107*	x
O=c1[nH]c(C2CCN(S(=O)(=O)c3cccc(Cl)c3)CC2)nc2c1nnn2Cc1ccccc1	-103*	-20%	x	-6%	-5	0%
CC(C)(C)c1csc(NC(=O)c2cccnc2)n1	6	-38%	x	0%	-5	2%
CCOc1ccc(-c2nnc(SCC(=O)NCCC(C)C)nc2-c2ccc(OCC)c(OC)c2)cc1OC	x	i	x	x	-10	0%
O=C(CN1C(=O)COc2ccc(S(=O)(=O)N3CCCC3)cc21)NCc1ccccn1	8	-3%	-3%	-3%	4	0%
O=C(Nc1cnn(C23CC4CC(CC(C4)C2)C3)c1)c1cnn2c(C(F)(F)F)cc(-c3ccco3)nc12	-5	-7%[57.5 µM]	7.9µM*	-16%	6	1%
CC1CCN(S(=O)(=O)c2ccc3c(c2)C(=NO)c2cc(S(=O)(=O)N4CCC(C)CC4)ccc2-3)CC1	-15	-8%[57.5 µM]	0.5µM*	4%	-7	1%
Cc1ccc2c(c1)c1c(n2CC(O)CN2CCCCC2C)CCCC1 (centres undefined)	-4	20%	-11%	-2%	-92*	-4%
COc1ccc(-c2cn3c(n2)sc2cc(C(=O)Nc4cccc(SC)c4)ccc23)cc1	x	i	x	x	20	6%
CS(=O)(=O)c1ncc(Cl)c(C(=O)Nc2ccc(OC(F)F)cc2)n1	-74*	-65%	x	-3%	-82*	12%
Cc1[nH]c(=S)[nH]c(=O)c1Cc1ccccc1	8	i	-8%[46.1 µM]	2%	-63*	-1%
CCN(CC(=O)Nc1ccccc1OC)C(=O)/C=C/c1cccs1	5	i	x	-1%	-69*	1%
O=C(NN1C(=O)c2ccccc2NC1c1ccc([N+](=O)[O-])o1)c1ccccc1 (centres undefined)	-9	-6%	33%	7%	-26	1%
